Experimental data from ChEMBL document CHEMBL1157539, “Thousands of chemical starting points for antimalarial lead identification” (Nature, 2010).
In all, about 13,000 compounds were measured (“IFI”: median about 4, highest 2% from about 17 on). This excerpt belongs to a sample that is enriched for the highest values.

experiment: GSK_TCMDC: Inhibition Frequency Index (IFI). The number of non-kinase HTS assays where a compound showed > 50 % inhibition, expressed as a percentage of the number of such assays in which the compound was tested; format: functional

| Structure (SMILES) | IFI |
| --- | --- |
| CS(=O)(=O)c1cccc2sc(N3CCN(C(=O)c4ccc([N+](=O)[O-])o4)CC3)nc12 | 4% |
| CC1(C)N=C(NC(=O)Nc2ccc([N+](=O)[O-])cc2)N=C(N)N1OCc1cccc2ccccc12 | 1.46% |
| CCOc1ccc2[nH]c(C)cc(=NN=Cc3ccccc3)c2c1 | 1.53% |
| CCCCc1ccc2ncc(C(=O)OCC)c(O)c2c1 | 0.78% |
| C[C@H](Cc1ccc(C[C@@H](C)NCC(O)c2cc(Cl)c(N)c(Cl)c2)cc1)NCC(O)c1cc(Cl)c(N)c(Cl)c1 (stereo partly drawn) | 9.35% |
| Oc1ccc(CCNc2nc(NCc3ccccc3Oc3ccc(C(F)(F)F)cc3)nc(N3CCNCC3)n2)cc1 | 20% |
| CCCCc1cc(O)c2c(c1)OC(C)(C)C=C2C1=CCN(Cc2ccccc2)CC1 | 1.43% |
| OCC1CCN(Cc2ccc(-c3ccc(-c4nc5cc(F)ccc5[nH]4)cc3)cc2)CC1 | 2.94% |
| O=C(Nc1ccc(Br)cc1)c1cc(Br)ccc1NS(=O)(=O)c1cc(C(F)(F)F)cc(C(F)(F)F)c1 | 19.9% |
| CCCCCCN(CCCCCC)CC(O)c1c(OC)ccc2ccccc12 (stereo not drawn) | 5.93% |
| O=C(/C=C/c1ccc(Cl)c(Cl)c1)NCC[C@@H]1C[C@H]1CCN1CCC(c2c[nH]c3ccccc23)CC1 | 12.3% |
| Cc1cccc2nc(-c3ccc(-c4cccc(CNCCN5CCNCC5)c4)cc3)[nH]c12 | 6.93% |
| Fc1ccc2[nH]c(-c3cccc(-c4ccc(CNCCc5ccncc5)cc4)c3)nc2c1 | 9.71% |
| C=CCC1OC(=O)c2cc(OC)cc(OC)c21 (stereo not drawn) | 33.6% |
| c1cc(CN2CCCCC2)cc(-c2ccc(-c3nc4ccccc4[nH]3)s2)c1 | 2.86% |
| CC(=O)c1ccc(NC(=O)Nc2ccc3nccc(N4CCN(C)CC4)c3c2)cc1 | 0% |
| Cc1nc2ccc(-c3ccc(OC(F)(F)F)cc3)cc2c(O)c1C#N | 1.82% |
| CN(N=Cc1ccccc1)C(=N)NCCCC#Cc1cccc(CN2CCCC2)c1 | 4.23% |
| CNC(=O)c1cnc(Nc2ccc(OCC(O)CN(C)C)cc2)nc1Nc1cccc(OC)c1 (stereo not drawn) | 2.22% |
| CCNc1cc(C)nc(Nc2ccc(NC(=O)c3ccccc3Cl)cc2)n1 | 11.3% |
| Cc1ccc(Nc2cc(C)nn2-c2nc(C)cc(O)n2)cc1 | 12.3% |
| CC(C)[C@H](NC(=O)c1c(F)cccc1F)C(=O)Nc1ccc(Cc2nc3ccccc3s2)cc1 | 1.96% |

| Structure (SMILES) | IFI |
| --- | --- |
| CCCCCCNC(=N)c1ccc(OCCCCCOc2ccc(C(=N)NCCCCCC)cc2)cc1 | 12.3% |
| COc1cccc(-c2cccc(-c3ccc(NC(=O)c4ccc([N+](=O)[O-])o4)cc3)n2)c1 | 9.52% |
| FC(F)(F)COc1ccc2ccccc2c1CCNCCCCNCCc1c(OCC(F)(F)F)ccc2ccccc12 | 23.4% |
| O=C(Nc1ccc(Oc2ccc(OC(F)(F)F)cc2)cc1)c1ccco1 | 5.22% |
| Nc1cc(/C=C/c2ccc([N+](=O)[O-])s2)nc2ccccc12 | 19.2% |
| CC(C)C[C@H](NC(=O)c1cc2ccccc2s1)C(=O)N[C@H]1CCN(Cc2ccc(OCCCN(C)C)c(Cl)c2)C1 | 17.2% |
| CCCCNc1cc(NCCCC)c2c(n1)[nH]c1ccccc12 | 19.4% |
| Cc1cccc2nc(-c3cccc(-c4cccc(NC(=O)COc5ccccc5C(N)=O)c4)c3)[nH]c12 | 6.09% |
| Cc1cccc(NC(=O)NCc2ccccc2)n1 | 0.78% |
| CCCCN1CCN(c2cc(NS(=O)(=O)c3ccc(C(=O)Nc4ccc(C(F)(F)F)cc4)cc3)ccc2OC)CC1 | 3.97% |
| O=C(Nc1ccc(SC(F)(F)F)cc1)Nc1ccc(Cl)c(Cl)c1 | 18.7% |
| CCC(CC)CN1C(=O)C(c2ccccc2)(c2ccccc2)N=C1N | 3.7% |
| Oc1ccc(CCNc2nc(NCCCOc3ccccc3-c3ccc(F)cc3)nc(N3CCNCC3)n2)cc1 | 13.8% |
| O=C(Nc1cccc(-c2cccc(-c3nc4cc(C(F)(F)F)ccc4[nH]3)c2)c1)c1cccnc1 | 4.59% |
| OCCN1CCN(Cc2ccc(-c3cccc(-c4nc5cc(F)ccc5[nH]4)c3)cc2)CC1 | 3.92% |
| CCCNCc1ccc(-c2ccc(CN(CCOC)C(=O)c3cnc(C)cn3)cc2)nc1 | 0% |
| CCn1c(-c2nonc2N)nc2c(-c3cccc(NC(=O)Nc4ccc(C(F)(F)F)cc4)c3)ncc(OCCCN)c21 | 19.1% |
| COc1ccc(NC(=O)c2ccc(-c3ccc(-c4cccnc4)cc3)c(C)c2)cc1OCCN(C)C | 6.9% |
| CC(NCCc1cccc(Cl)c1)C(O)c1ccc(OCCCCCCOc2ccc(C(O)C(C)NCCc3cccc(Cl)c3)cc2)cc1 (stereo not drawn) | 13% |
| Cc1cc2cc(-c3ccc(CN)cc3)ccc2nc1N | 3.88% |
| CC1(CCc2ccccc2)N=C(N)N=C(N)C1c1ccc(Cl)c(Cl)c1 (stereo not drawn) | 2.94% |
| Oc1ccc(-c2cc(COc3ccccc3C(F)(F)F)c(C3=CCNCC3)cc2COc2ccccc2C(F)(F)F)cc1 | 17.3% |

| Structure (SMILES) | IFI |
| --- | --- |
| CCCCCCCN(CCCCCCC)CCCC(=O)Nc1ccnc2ccc(OC)cc12 | 7.87% |
| COc1ccc(NC(=O)CCNc2cc(C)nc(NCCc3ccc(F)cc3)n2)cc1 | 4.88% |
| C=CC(C)C1OC(=O)c2cc(OC)cc(OC)c21 (stereo not drawn) | 27% |
| COc1ccc(NC(=O)Nc2ccc(C)c(-c3ccc(C(=O)NCCN4CCCC4)cc3)c2)cc1 | 0% |
| COc1ccc(CNCCc2cccs2)cc1-c1cccc(S(=O)(=O)NCCN2CCCC2)c1 | 9.8% |
| CCOC(=O)c1ccc(-c2cnc(N)c(-c3nc4cccc(C)c4[nH]3)c2)cc1 | 0.69% |
| CCC(=O)NC(c1ccco1)c1cc(Cl)c2cccnc2c1O (stereo not drawn) | 4.35% |
| COc1ccc2c(NN=Cc3ccc(Cl)cc3)ccnc2c1 | 2.26% |
| C=CCn1c(Sc2ccc(C#N)c([N+](=O)[O-])c2)nnc1-c1ccc(Cl)cc1 | 4.23% |
| CCCCNc1cc(C)nc(NCc2ccccc2)n1 | 9.72% |
| CN(C)CCN(Cc1ccc(-c2ccc(CNCCc3ccccc3)cc2)nc1)C(=O)CCC1CCCC1 | 8.33% |
| FC(F)(F)COc1ccc(CCNCCCCNCCc2ccc(OCC(F)(F)F)c3ccccc23)c2ccccc12 | 20.3% |
| CC(C)COc1ccc(Cl)cc1Cc1ccc(-c2nc3cc(CCN4CCCC4)ccc3[nH]2)o1 | 22.2% |
| c1ccc(COc2ccc(C3CCCCC3)cc2)nc1 | 2.9% |
| Clc1ccc(Cl)c2[nH]c(CNCCCNc3nc4ccccc4[nH]3)cc12 | 4.38% |
| O=C(Nc1ccc(-c2cccc(-c3nc4cc(C(F)(F)F)ccc4[nH]3)c2)cc1)Nc1ccc(F)c(F)c1F | 5.83% |
| N=C(N)NN=Cc1ccccc1OCc1ccccc1Cl | 6.72% |
| CC1(C)CCC(C)(C)c2c1ccc(C1CCN(CCCCNC(=O)c3ccc(-c4ccc(Cl)cc4)cc3)CC1)c2O | 13.7% |
| Cc1ccc(O)cc1C[C@@H]1C(=O)CC[C@@]2(C)[C@H]1CC[C@]2(C)O | 0% |
| COc1ccc2c(N/N=C/c3ccccc3[N+](=O)[O-])ccnc2c1 | 3.62% |
| Nc1c2c(nc3cc(NC(=O)c4ccc([N+](=O)[O-])cc4)ccc13)CCCC2 | 0% |
| O=C(Nc1cccc(Cl)c1)c1cnc(N2CCN(c3ccncc3)CC2)c(Cl)c1 | 16.7% |

| Structure (SMILES) | IFI |
| --- | --- |
| Cc1ccc(C)c(S(=O)(=O)Nc2ccc(Br)cc2C(=O)Nc2cccc(C(F)(F)F)c2)c1 | 21.1% |
| Oc1ccc(CCNc2nc(NCc3ccccc3-c3ccccc3)nc(N3CCCNCC3)n2)cc1 | 18.2% |
| CCn1c(-c2nonc2N)nc2c(-c3cccc(Cl)c3)ncc(OCCCNCc3cnc(C)nc3N)c21 | 7.62% |
| C=C(C)CSc1nc2c(c(=O)n1CCc1ccccc1)C1(CCCC1)Cc1ccccc1-2 | 0% |
| COc1ccc(Cn2c(Nc3cccc(C(F)(F)F)c3)nc3cc(C(=O)NCCCN(C)C)ccc32)cc1Cl | 2.14% |
| COc1ccccc1CCNc1nc(C)cc(N[C@@H](Cc2ccccc2)C(=O)NCc2cccs2)n1 | 9.76% |
| O=C(Nc1cccc(-c2cccc(-c3ccc(F)cc3)n2)c1)c1ccc([N+](=O)[O-])o1 | 19.1% |
| O=C(NCCc1cccc(Cl)c1Cl)c1cnc(N2CCN(c3ccncc3)CC2)c(Cl)c1 | 20% |
| CCCNCc1ccc(-c2ccc(CN(CCOC)C(=O)c3cccc(C#N)c3)cc2)nc1 | 0.7% |
| N=C(N)NC(=O)Nc1ccc(Cl)c(Cl)c1 | 1.52% |
| CCCn1c(O)nnc1SCC(=O)Nc1cc(C(F)(F)F)ccc1Cl | 1.57% |
| COc1cc(NC(=O)Nc2ccc(Br)cc2C(=O)Nc2ccc(Br)cc2)cc(OC)c1OC | 1.55% |
| Cc1cccc2nc(-c3ccc(-c4ccc(NC(=O)Nc5ccc(Cl)cc5)cc4)s3)[nH]c12 | 5.94% |
| CCOc1ccccc1N1CCN(CCCNC(=O)/C(=C/C=C/c2cc3cc(Cl)c(Cl)cc3[nH]2)OC)CC1 | 10.8% |
| CCCCNCc1ccc(-c2nc(CN(CCCn3ccnc3)C(=O)C3COc4ccccc4O3)cs2)cc1 (stereo not drawn) | 4.93% |
| Fc1ccc(NC(S)=NN=Cc2ccccn2)cc1 | 7.48% |
| N=C1C=C(N)C(=O)c2ccccc21 | 20.8% |
| CC1(C)N=C(N)N=C(N)N1OCCCc1ccccc1 | 4.35% |
| CN1CCC(N2CCN(Cc3cccc(-c4ccc(-c5nc6cc(C(F)(F)F)ccc6[nH]5)cc4)c3)CC2)CC1 | 9.72% |
| CCN(CC)CCN(Cc1ccc(-c2ccc(C(F)(F)F)cc2)cc1)C(=O)Cn1c(CCc2cccc(F)c2F)nc(=O)c2ccccc21 | 8.39% |
| Cc1cc(N[C@@H](Cc2ccccc2)C(=O)NCc2cccc(F)c2)nc(NCCc2ccc(F)cc2)n1 | 9.09% |
| CCn1c(-c2nonc2N)nc2c(-c3ccc(CO)o3)ncc(OCCCN)c21 | 15.4% |
